# Measurements published in PubChem BioAssay AID2078 (The Scripps Research Institute Molecular Screening Center, 2009).
# Calls of active or inactive are those of the source. How the calls were made is not given here.
# System: Cytotoxicity
# Assay: STAT3 blockade with qPCR and toxicity readouts – cell-based, STAT1 panel, cytotoxicity, late-stage follow-up (AID 2078)
# Settings: cell reporter assay; series mostly up to 55.7 µM
structure (smiles),measurement,value
c1ccc(CC2CCN(c3ncnc4sccc34)CC2)cc1,outcome,inactive
